In the supplement of paper PMC11006884:
The full data set covers some 6,500 targets. This sample favours those with a hit. About 2% of all pairs of compound and target were hits. Unmarked numbers belong to inactive results.

Each target was assayed with COC(=O)C#Cc1ccccc1 [methyl 3-phenylpropiolate] (assay: log2 ratio of iodoacetamide-alkyne labeling of the cysteine site, DMSO over compound (competition); higher = stronger covalent engagement of the cysteine by the compound, active = 1 or more). Conditions: 500 µM; treatment time 1 h; system: HEK293T cell lysate.
Method in brief: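 Reporter intensities give each cysteine's log2 competition ratio as the mean of control channels over the mean of compound channels. The samples were HEK293T lysate (2 mg/mL) given vehicle or electrophile (500 µM, 1 h, ambient temperature), then iodoacetamide alkyne (1 h), followed by click coupling to sCIP-TMT reagents, pooling, trypsin digestion overnight at 37 °C, streptavidin enrichment, acid elution, Orbitrap Eclipse LC-MS/MS with FAIMS and FragPipe quantification. Duplicate channels and three replicates were run, and cysteines quantified in only one replicate were discarded.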

Sequence of UniProt Q9NQX3 (Q9NQX3 whole entry, looked up): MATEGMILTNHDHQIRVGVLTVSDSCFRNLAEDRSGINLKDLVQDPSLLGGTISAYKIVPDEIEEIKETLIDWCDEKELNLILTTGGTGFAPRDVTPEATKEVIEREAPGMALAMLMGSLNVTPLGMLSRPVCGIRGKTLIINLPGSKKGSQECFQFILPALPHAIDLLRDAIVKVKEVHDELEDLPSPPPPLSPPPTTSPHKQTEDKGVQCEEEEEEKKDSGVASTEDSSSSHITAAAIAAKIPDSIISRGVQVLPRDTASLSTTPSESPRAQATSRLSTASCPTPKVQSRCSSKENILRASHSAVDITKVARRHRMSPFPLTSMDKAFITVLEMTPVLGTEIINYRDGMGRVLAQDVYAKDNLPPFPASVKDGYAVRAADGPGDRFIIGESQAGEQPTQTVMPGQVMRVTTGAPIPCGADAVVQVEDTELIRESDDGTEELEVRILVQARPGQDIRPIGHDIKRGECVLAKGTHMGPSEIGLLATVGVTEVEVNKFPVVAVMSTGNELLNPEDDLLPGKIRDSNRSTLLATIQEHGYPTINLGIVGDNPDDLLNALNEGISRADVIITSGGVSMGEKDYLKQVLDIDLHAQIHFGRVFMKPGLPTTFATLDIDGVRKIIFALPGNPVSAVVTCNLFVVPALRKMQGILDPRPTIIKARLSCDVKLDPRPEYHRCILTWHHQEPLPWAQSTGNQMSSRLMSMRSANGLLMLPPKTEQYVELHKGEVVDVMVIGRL
Sequence of UniProt Q9UDR5 (Q9UDR5 whole entry, looked up): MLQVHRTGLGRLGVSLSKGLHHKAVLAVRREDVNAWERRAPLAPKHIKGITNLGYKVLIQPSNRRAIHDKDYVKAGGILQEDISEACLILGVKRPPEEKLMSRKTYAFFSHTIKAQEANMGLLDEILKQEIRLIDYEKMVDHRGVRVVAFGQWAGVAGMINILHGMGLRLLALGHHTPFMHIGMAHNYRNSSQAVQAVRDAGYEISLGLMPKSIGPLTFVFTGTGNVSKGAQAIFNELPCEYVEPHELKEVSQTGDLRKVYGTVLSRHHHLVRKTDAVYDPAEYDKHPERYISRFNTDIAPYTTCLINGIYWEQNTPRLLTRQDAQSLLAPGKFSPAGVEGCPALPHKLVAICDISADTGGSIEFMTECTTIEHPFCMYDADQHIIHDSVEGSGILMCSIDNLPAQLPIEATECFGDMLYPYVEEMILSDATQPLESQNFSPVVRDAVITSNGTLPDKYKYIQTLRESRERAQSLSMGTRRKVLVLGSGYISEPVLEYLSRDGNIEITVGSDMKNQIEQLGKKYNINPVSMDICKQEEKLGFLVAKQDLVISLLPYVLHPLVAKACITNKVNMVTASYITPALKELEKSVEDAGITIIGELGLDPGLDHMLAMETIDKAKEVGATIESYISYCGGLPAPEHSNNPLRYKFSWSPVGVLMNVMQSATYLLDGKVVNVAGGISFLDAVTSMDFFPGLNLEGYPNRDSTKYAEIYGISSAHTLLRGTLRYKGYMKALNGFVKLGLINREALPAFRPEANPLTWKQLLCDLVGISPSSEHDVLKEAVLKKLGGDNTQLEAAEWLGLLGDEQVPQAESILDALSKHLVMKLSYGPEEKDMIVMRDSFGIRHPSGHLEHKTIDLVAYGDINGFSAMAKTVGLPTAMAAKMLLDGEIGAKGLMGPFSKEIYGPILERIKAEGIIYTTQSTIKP
Sequence of UniProt Q9C0C9 (Q9C0C9 whole entry, looked up): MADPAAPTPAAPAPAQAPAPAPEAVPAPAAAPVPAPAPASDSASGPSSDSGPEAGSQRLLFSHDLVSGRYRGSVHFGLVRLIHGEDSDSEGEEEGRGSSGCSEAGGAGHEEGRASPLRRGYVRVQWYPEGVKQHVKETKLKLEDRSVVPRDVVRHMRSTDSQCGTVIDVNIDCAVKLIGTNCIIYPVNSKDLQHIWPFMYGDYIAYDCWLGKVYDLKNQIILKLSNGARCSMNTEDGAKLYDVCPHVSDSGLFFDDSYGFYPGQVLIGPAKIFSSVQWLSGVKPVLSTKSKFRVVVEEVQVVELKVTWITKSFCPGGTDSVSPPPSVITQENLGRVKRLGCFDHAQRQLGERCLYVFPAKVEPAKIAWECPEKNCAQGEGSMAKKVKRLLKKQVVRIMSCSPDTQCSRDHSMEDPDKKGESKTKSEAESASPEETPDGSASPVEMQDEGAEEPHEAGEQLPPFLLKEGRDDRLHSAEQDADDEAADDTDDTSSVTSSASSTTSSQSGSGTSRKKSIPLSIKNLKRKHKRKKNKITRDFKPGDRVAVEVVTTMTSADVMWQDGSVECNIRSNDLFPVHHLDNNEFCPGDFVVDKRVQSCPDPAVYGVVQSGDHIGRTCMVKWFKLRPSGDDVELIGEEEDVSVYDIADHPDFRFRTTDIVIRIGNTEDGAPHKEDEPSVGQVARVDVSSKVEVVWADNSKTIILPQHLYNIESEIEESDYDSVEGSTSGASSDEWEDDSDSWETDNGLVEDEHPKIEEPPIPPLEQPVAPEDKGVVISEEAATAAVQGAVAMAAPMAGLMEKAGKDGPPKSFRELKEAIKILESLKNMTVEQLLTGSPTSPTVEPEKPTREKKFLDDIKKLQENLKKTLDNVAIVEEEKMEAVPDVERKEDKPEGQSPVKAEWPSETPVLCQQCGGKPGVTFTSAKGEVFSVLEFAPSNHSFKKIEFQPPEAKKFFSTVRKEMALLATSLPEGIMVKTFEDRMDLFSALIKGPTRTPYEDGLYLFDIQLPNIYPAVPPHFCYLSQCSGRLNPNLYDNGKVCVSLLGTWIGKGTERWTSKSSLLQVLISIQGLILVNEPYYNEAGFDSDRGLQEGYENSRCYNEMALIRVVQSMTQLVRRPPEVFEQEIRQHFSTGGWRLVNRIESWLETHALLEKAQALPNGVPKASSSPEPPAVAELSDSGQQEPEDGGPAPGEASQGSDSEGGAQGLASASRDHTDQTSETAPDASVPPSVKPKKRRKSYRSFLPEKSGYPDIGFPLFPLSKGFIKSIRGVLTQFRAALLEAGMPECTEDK
Sequence of UniProt Q9Y570 (Q9Y570 whole entry, looked up): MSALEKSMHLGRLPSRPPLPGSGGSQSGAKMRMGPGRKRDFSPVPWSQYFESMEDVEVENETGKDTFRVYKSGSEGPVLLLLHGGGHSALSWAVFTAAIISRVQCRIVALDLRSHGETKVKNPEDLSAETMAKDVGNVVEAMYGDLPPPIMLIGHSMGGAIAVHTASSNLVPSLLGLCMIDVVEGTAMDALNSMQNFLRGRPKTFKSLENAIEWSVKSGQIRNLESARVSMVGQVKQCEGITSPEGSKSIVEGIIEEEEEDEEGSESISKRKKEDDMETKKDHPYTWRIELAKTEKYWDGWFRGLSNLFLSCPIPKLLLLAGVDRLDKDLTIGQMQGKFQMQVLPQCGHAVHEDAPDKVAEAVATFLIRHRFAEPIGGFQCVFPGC
Sequence of UniProt Q9HA77 (Q9HA77 whole entry): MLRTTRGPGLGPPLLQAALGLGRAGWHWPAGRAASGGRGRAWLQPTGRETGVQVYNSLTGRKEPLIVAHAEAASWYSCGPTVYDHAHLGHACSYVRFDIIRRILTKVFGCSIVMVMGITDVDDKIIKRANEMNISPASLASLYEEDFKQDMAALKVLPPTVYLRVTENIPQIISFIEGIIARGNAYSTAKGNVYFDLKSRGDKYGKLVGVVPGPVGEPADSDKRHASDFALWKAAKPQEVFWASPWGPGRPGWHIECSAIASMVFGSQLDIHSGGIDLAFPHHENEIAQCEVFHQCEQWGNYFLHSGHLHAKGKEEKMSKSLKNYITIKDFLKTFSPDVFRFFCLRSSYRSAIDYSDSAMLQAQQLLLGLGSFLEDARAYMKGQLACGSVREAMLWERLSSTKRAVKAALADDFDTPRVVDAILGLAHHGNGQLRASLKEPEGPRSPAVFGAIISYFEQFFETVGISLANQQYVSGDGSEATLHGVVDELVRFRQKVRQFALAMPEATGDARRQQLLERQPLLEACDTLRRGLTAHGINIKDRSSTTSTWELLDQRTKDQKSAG
Sequence of UniProt Q9P2N5 (Q9P2N5 whole entry): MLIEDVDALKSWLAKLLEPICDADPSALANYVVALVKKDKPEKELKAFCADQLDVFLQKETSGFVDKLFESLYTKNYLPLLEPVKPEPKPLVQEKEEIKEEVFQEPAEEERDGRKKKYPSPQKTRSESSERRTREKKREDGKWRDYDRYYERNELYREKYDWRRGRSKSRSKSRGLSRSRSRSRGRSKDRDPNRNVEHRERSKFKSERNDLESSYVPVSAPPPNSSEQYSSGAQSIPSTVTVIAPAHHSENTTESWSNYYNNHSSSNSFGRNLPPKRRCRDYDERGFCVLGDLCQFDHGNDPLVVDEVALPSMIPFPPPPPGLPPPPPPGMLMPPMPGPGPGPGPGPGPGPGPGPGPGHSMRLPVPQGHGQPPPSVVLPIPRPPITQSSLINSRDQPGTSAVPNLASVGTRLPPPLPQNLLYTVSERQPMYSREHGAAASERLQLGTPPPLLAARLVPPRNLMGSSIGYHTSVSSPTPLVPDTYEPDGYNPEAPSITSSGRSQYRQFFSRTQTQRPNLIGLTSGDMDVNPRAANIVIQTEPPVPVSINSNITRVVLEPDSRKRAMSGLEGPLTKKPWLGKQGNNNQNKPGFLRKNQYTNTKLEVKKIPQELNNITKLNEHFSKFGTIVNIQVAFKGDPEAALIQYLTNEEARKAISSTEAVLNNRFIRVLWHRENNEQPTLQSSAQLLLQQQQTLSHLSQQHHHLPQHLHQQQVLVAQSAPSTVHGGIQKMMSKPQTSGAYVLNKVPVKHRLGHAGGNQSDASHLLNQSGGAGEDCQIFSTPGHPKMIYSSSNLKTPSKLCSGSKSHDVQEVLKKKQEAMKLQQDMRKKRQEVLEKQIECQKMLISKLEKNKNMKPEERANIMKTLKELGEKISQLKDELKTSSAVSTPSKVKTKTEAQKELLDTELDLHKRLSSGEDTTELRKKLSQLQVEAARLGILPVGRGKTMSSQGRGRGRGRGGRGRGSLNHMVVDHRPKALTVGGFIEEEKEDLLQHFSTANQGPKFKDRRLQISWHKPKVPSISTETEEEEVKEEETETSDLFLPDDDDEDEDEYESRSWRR

| Target | log2 ratio of iodoacetamide-alkyne labeling |
| --- | --- |
| PPME1 C381 (UniProt Q9Y570) | 1.48 (active) |
| PUS7L C142 (UniProt Q9H0K6) | -0.0378 |
| CHCHD3 C112 (UniProt Q9NX63) | 0.0891 |
| ACIN1 C691 (UniProt Q9UKV3) | 0.212 |
| CARS2 C526 (UniProt Q9HA77) | 0.206 |
| RAB3GAP2 C67 (UniProt Q9H2M9) | 0.306 |
| UniProt Q9Y2D5_C296 | 0.394 |
| REXO4 C382 (UniProt Q9GZR2) | 1.23 (active) |
| SRP68 C247 (UniProt Q9UHB9) | 0.197 |
| ITSN2 C810 (UniProt Q9NZM3) | 0.0149 |
| RCL1 C13 (UniProt Q9Y2P8) | -0.0901 |
| SPATA5L1 C309 (UniProt Q9BVQ7) | 1.11 (active) |
| UniProt Q9NSY1_C912 | 0.827 |
| MDN1 C271 (UniProt Q9NU22) | 0.728 |
| AGTPBP1 C567 (UniProt Q9UPW5) | 1.18 (active) |
| PRPF19 C230 (UniProt Q9UMS4) | 0.231 |
| FAM120A C892 (UniProt Q9NZB2) | 1.45 (active) |
| ANKFY1 C675 (UniProt Q9P2R3) | 0.216 |
| RBM27 C776 (UniProt Q9P2N5) | 0.232 |
| SAMHD1 C80 (UniProt Q9Y3Z3) | 0.175 |

| Target | log2 ratio of iodoacetamide-alkyne labeling |
| --- | --- |
| GNE C357 (UniProt Q9Y223) | 0.234 |
| UniProt Q9UPN4_C218 | 0.212 |
| POLE4 C84 (UniProt Q9NR33) | -0.0179 |
| NOSIP C185 (UniProt Q9Y314) | 0.25 |
| UTP6 C309 (UniProt Q9NYH9) | 0.0486 |
| SRRM2 C1480 (UniProt Q9UQ35) | 0.319 |
| ASF1B C172 (UniProt Q9NVP2) | 1.22 (active) |
| OSBPL3 C203 (UniProt Q9H4L5) | 0.76 |
| MRPL44 C53 (UniProt Q9H9J2) | -0.0312 |
| UBE2O C598 (UniProt Q9C0C9) | 0.166 |
| GPHN C293 (UniProt Q9NQX3) | 1.12 (active) |
| PPA2 C161 (UniProt Q9H2U2) | -0.42 |
| NOTCH3 C134 (UniProt Q9UM47) | 1.63 (active) |
| LIMD1 C305 (UniProt Q9UGP4) | 1.43 (active) |
| HEG1 C1360 (UniProt Q9ULI3) | 1.36 (active) |
| AASS C87 (UniProt Q9UDR5) | 0.102 |
| NCDN C3 (UniProt Q9UBB6) | 1.66 (active) |
| SEC63 C366 (UniProt Q9UGP8) | -0.163 |
| DAXX C720 (UniProt Q9UER7) | 1.35 (active) |
